# Assay results taken from the OligoGym collection.
# Target: PARP11
# Test: pooled miR-30 sensor sort-seq; sequence = guide strand
# Conditions: shRNA
# Note: reference of the scale not given here.
row,Sequence,sensor-assay potency score (higher = more potent)
1,TTTTTTTCTTGAGCTGAGCCTT,-0.839
2,TTTAATTCGGTTGCGATCCATC,-0.893
3,TTTTTTCTTGAGCTGAGCCTTT,-0.428
4,TATAAATTCACATAGCTCCCGT,0.0491
5,TAAAGCTTCCTTGACCACCGAG,0.0153
6,TTGAGTATTCACATTCTCCCAG,-0.0297
7,TTAATCTGAGGCACACCTCTTT,0.16
8,TAAGCTGATATGGTACTTGAGT,-0.461
9,TACTTGAGTATTCACATTCTCC,-0.755

# Target: PATL1
# Test: as above
# Conditions: shRNA
row,Sequence,sensor-assay potency score (higher = more potent)
1,TTTTCGGATACACATGATCTGT,-1.26
2,TGATCTTGATGACTGCTCCGGT,0.466
3,TTTTTCTCCTCTTGTCTCGAAC,-1.11
4,TTTCGGATACACATGATCTGTA,-0.0955
5,TTGAGGTAGGTTCATTAGCTGT,-1.61
6,TTATTCACACTAGAAACGGTAA,-0.529
7,TTTGTGTTGATTCTGTAGCAGG,-0.627
8,TGTCACAACAGCATCAATCATT,-0.773
9,TTTCTCAATTATAACAAGGGTT,-0.533
10,TATTCTGTTGCTGTCTCTGATG,-1.31
11,TAGCAGGGTCTGAACTCTGTAG,-0.715
12,TTTGTGCTTTCTGTCATCCATT,-0.905
